KCNQ2 pot: potentiators of rat KCNQ2 potassium channel. Potassium voltage-gated channel subfamily KQT member 2 (Rattus norvegicus), O88943. CHO-K1 KCNQ2, FluxOR thallium flux fluorescence; active compounds read high. B-score at 10 µM. 310,000 compounds, 0.54% hits;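 active = fluorescence ratio B-score at least 3 SD of library B-scores, with initial fluorescence B-score within 3 of them, cut at about 5.3 in these data; same plate scores as AID 2156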;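 note: B-score of peak minus minimum over baseline fluorescence ratio after K+ and Tl+ stimulus; positive B-score means potentiation of KCNQ2 with more thallium influx and brighter signal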
KCNQ2 inh: rat KCNQ2 potassium channel inhibitors, primary screen, cell-based, CHO-K1, FluxOR thallium flux, B-score. 20 min; active compounds read low. B-score at 10 µM. 310,000 compounds, 1.1% hits. AID 2156, 2009;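 active = fluorescence ratio B-score at most minus 3 library SDs, with starting brightness B-score within 2 library SDs, cut at about -5.5 in these data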
Kir21 confirm: mouse Kir2.1 channel blockers, retest, confirmation, cell-based, FluxOR thallium flux, duplicate; shares compounds with KCNQ2 pot; Kir2.1-expressing cells, FluxOR thallium flux fluorescence; active compounds read low; Tl flux remaining, % of negative control (active compounds read low), % at 10 µM; 2,300 compounds, 41% hits; AID 2032, 2009;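 active = Primary-screen hit whose thallium flux fell at least 3 control SD below untreated wells in both duplicates, with normal baseline fluorescence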;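 note: 0% = blank wells without stimulus and 100% = stimulated no-compound controls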
HEK293 ctr: parental HEK293 activity in Kir2.1 inhibitor counter-screen; FluxOR signal as % of negative control (100 = no effect), % at 10 µM; parental HEK293 cells, FluxOR thallium flux fluorescence; 0% = unstimulated blank wells; AID 2105; 2,300 compounds, 19% hits; shares compounds with KCNQ2 pot;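 active = dye signal at least 3 control SD above or below untreated wells in both duplicates, raw fluorescence within 3, either direction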;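 note: percent is based on the flux ratio of peak minus minimum fluorescence over baseline F0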
CHO-K1 ctr: nonspecific thallium flux increase in parental CHO-K1, confirmation, counter-screen for KCNQ2 potentiator project, cell-based, FluxOR thallium flux, duplicate | shares compounds with KCNQ2 pot | parental CHO-K1 cells, FluxOR thallium flux fluorescence; zero = vehicle mean+3SD, 100% = vehicle-minus-blank window | activity increase over 3SD of controls, % at 10 µM | 1,200 compounds, 43% hits;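 active = signal rise of at least 3 SD above the untreated control mean, in both duplicate wells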;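 note: counter screen of KCNQ2 potentiator hits so any rise reflects channel-independent effects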
KCNQ1 sel pot: human KCNQ1 channel potentiation off-target, confirmation, selectivity assay for KCNQ2 potentiator project, cell-based, CHO, FluxOR thallium flux; shares compounds with KCNQ2 pot; CHO KCNQ1 stable, FluxOR thallium flux fluorescence; beyond 3SD, as % of vehicle-control signal; activation over 3SD threshold, % at 10 µM; 1,200 compounds, 28% hits; AID 2283, 2010;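 active = fluorescence ratio rise of at least 3 SD of vehicle wells above their mean, in both replicate wells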;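 note: 0% = vehicle mean plus 3 SD and 100% = vehicle minus unstimulated blank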
KCNQ2 pot confirm: rat KCNQ2 channel potentiators, confirmation, cell-based, CHO, FluxOR thallium flux, duplicate. shares compounds with KCNQ2 pot. CHO-KCNQ2 cells, FluxOR thallium flux fluorescence. potentiation, less the hit threshold, % at 10 µM. 1,200 compounds, 68% hits. AID 2287, 2010;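 active = fluorescence ratio rising 3 SD or more over the vehicle control mean in both replicates, plus primary screen hit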;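 note: peak minus minimum thallium fluorescence divided by baseline after K/Tl stimulus; 0% = vehicle mean plus 3 SD and 100% = vehicle minus unstimulated blank difference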
Kir2-1 sel: mouse Kir2.1 channel activation off-target, confirmation, selectivity assay for KCNQ2 potentiator project, cell-based, HEK293, FluxOR thallium flux | shares compounds with KCNQ2 pot | HEK293 Kir2.1, FluxOR thallium flux fluorescence | activity over 3SD threshold, % at 10 µM | 1,200 compounds, 2% hits | AID 2345, 2010;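 active = fluorescence ratio rise of at least 3 SD above the vehicle-control mean, seen in both replicates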;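 note: 0% = vehicle mean plus 3 SD and 100% = vehicle minus no-stimulus blank window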
KCNQ2 W236L MoA: potentiators of retigabine-insensitive KCNQ2 W236L, mechanism study for KCNQ2 potentiator project, cell-based, rat KCNQ2 W236L, CHO, automated patch clamp | shares compounds with KCNQ2 pot | 940 compounds, 10% hits | current increase over 3SD of negative controls (%), active compounds read high, % at 25 µM | automated patch clamp current;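 active = current increase at least 3 SD of the untreated controls above them in both duplicate recordings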
Target sequence (O88943 whole entry W236L, looked up): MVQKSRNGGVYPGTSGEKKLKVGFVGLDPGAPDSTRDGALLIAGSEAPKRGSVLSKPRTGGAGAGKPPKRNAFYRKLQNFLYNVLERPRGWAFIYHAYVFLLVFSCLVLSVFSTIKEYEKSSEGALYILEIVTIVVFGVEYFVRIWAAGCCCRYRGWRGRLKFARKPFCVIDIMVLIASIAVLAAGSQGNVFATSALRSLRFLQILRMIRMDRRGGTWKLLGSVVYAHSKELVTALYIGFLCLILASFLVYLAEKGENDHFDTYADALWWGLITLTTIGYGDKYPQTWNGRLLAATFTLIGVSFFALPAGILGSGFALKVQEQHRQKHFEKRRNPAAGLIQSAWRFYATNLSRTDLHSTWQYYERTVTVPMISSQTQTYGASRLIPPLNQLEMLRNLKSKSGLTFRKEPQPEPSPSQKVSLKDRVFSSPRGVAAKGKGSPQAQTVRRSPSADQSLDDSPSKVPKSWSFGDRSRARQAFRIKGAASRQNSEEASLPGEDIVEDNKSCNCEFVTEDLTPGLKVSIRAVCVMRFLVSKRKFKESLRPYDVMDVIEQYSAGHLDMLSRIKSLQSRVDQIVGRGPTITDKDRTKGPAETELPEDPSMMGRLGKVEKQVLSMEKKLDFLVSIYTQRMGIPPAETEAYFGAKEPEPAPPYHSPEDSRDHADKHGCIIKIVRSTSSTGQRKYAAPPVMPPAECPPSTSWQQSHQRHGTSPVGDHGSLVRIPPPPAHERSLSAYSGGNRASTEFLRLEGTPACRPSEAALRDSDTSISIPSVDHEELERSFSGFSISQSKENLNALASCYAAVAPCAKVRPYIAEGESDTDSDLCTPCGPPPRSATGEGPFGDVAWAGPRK
The depositor's hits bear a star; i = inactive; / = not tested or not shown. A selection: hits, their analogues and other compounds. The true share with any hit is near 1.6%.

SMILES | KCNQ2 pot | KCNQ2 inh | Kir21 confirm | HEK293 ctr | others
FC(F)(F)c1cccc(-c2ccn3ncnc3n2)c1 | 0.5 | i | / | /
COc1ccc(CNCC(O)COc2ccc(C(C)(C)c3ccccc3)cc2)cc1 (centres undefined) | / | i | 41%* | 65%*
COc1cccc(NC(=O)c2ccc(N3C(=O)C4CC=CCC4C3=O)cc2)c1 (centres undefined) | / | i | / | /
Oc1ccccc1CNc1cccc2cccnc12 | / | i | / | /
CCOC(=O)c1cnc2c(OC)cccc2c1N1CC(C)CC(C)C1 (centres undefined) | 1.2 | i | / | /
Cc1cc(C)c[n+](-c2[nH]c(=O)sc2/C=N/N=C(\[O-])c2cccnc2)c1 | 1.7 | i | / | /
CC1Oc2cc3oc4c(O)c(O)ccc4c(=O)c3c(O)c2C1(C)C (centres undefined) | 5.4* | i | i | i | CHO-K1 ctr=-2;KCNQ1 sel pot=-12;KCNQ2 pot confirm=-14;Kir2-1 sel=-18
CCCCc1nc(SCC(=O)N2CCCC2)c2c(=O)n(C)c(=O)n(C)c2n1 | 8.2* | i | i | i | CHO-K1 ctr=-22;KCNQ1 sel pot=-11;KCNQ2 pot confirm=38*;Kir2-1 sel=-34;KCNQ2 W236L MoA=i
O=C(NCc1ccc2c(c1)OCO2)Nc1cccc(Cl)c1 | 21* | i | i | i | CHO-K1 ctr=-11;KCNQ1 sel pot=-31;KCNQ2 pot confirm=70*;Kir2-1 sel=-26;KCNQ2 W236L MoA=i
O=C(Nc1ccccc1)Nc1nc(-c2ccc(F)cc2)cs1 | / | i | / | /
Cc1sc2nc(SCC(=O)NCc3ccco3)n(C)c(=O)c2c1C | / | i | / | /
COc1ccc(NC(=O)c2cn(-c3ccccc3)nc2-c2ccncc2)cc1 | / | i | / | /
Cc1ccc(C(=O)NCCc2ccc(S(N)(=O)=O)cc2)cc1[N+](=O)[O-] | / | i | / | /
O=C1[C@H]2[C@@H](C3CC3)N3C(=O)CN(Cc4ccccn4)C(=O)[C@@]3(Cc3ccccc3)[C@H]2C(=O)N1c1ccccc1 | / | i | / | /
CC/C(=N/NC(=O)c1ccc2c(c1)OCO2)c1ccccc1O | 7.9* | i | i | i | CHO-K1 ctr=-12;KCNQ1 sel pot=-20;KCNQ2 pot confirm=16*;Kir2-1 sel=-31;KCNQ2 W236L MoA=i
CC(=O)Nc1ccc(/C=N/N2C(=O)NC(C)(c3ccc(OC(F)F)cc3)C2=O)cc1 (centres undefined) | 18* | i | i | i | CHO-K1 ctr=-27;KCNQ1 sel pot=11*;KCNQ2 pot confirm=24*;Kir2-1 sel=-25;KCNQ2 W236L MoA=i
C=CCc1ccccc1OCCNCc1ccccc1 | / | i | 32%* | i
CC(=O)/C=C/n1c(=S)oc2ccccc21 | 5.4* | i | i | i | CHO-K1 ctr=-4;KCNQ1 sel pot=-10;KCNQ2 pot confirm=-12;Kir2-1 sel=-31
CN1CCC=C(C(=O)N2c3ccccc3Sc3ccc(Cl)cc32)C1 | / | i | / | /
CCn1ncc(/C=N/NC(=O)c2ccc3c(c2)OCO3)c1C | / | i | / | /
COc1ccc(N2Cc3ccccc3C2=NC(=O)c2cncc(Br)c2)cc1 | / | i | / | /
CCCCc1ccc(NC(=O)COCC)cc1 | 1.3 | i | / | /
Cc1ccc(C)c(S(=O)(=O)NCC(=O)Nc2ccc3c(c2)OCO3)c1 | 0.19 | i | / | /
CCn1c(SCC(=O)c2ccccc2)nc2ccccc2c1=O | 0.74 | i | / | /
O=C(Nc1scc(-c2ccc(Br)cc2)c1C(=O)O)c1ccccc1F | 5.3* | i | i | 186%* | CHO-K1 ctr=-10;KCNQ1 sel pot=-13;KCNQ2 pot confirm=34*;Kir2-1 sel=-28;KCNQ2 W236L MoA=i
SMILES | KCNQ2 pot | KCNQ2 inh | Kir21 confirm | HEK293 ctr | others
O=C(CN1CCN(C(=O)C2CCCO2)CC1)Nc1ccc(Cl)c(Cl)c1 (centres undefined) | / | i | / | /
NS(=O)(=O)c1ccc(CCNCc2ccccc2OCc2ccc(Cl)cc2)cc1 | 4.3 | i | 44%* | i
CC1CCN(C(=S)NC(=O)c2ccc(C(C)(C)C)cc2)CC1 | 7.1* | i | / | / | CHO-K1 ctr=-11;KCNQ1 sel pot=-14;KCNQ2 pot confirm=5.8*;Kir2-1 sel=-37;KCNQ2 W236L MoA=i
Cc1ccc(CN(CC(=O)NC(C)(C)C)C(=O)CNC(=O)c2cccs2)cc1 | / | i | / | /
COc1cccc(N2CCN(C(=O)c3ccc(Cl)c(NC4=NC5CS(=O)(=O)CC5S4)c3)CC2)c1 (centres undefined) | 1.8 | i | / | /
Cc1ccc(O)c(C2=NNC(c3ccc(Cl)cc3)C2)c1 (centres undefined) | / | i | / | /
Cc1ccc(N/C(N)=N/c2nc(C)cc(C)n2)cc1 | 0.74 | i | / | /
Cc1cccc2cc(CN(Cc3ccco3)C(=O)Nc3cccc(C#N)c3)c(Cl)nc12 | / | i | / | /
COc1cc(-c2cc(C(=O)Nc3ccc(N4CCOCC4)cc3)c3ccccc3n2)cc(OC)c1OC | / | i | / | /
COc1ccc(Nc2c([N+](=O)[O-])ccc3c2=NC2(CCCCC2)N=3)cc1 | / | i | / | /
Cc1ccc(NCc2nnc(SCC(=O)c3ccccc3)o2)c(C)c1 | / | i | / | /
CCC(C)N1C(=O)N(c2cccc(Cl)c2)C(C)(O)CC1(C)C (centres undefined) | / | i | / | /
Cc1ccc(O)c(CNc2nc3ccccc3n2C(C)C)c1 | / | i | / | /
O=C(CCNC(=O)Cn1ccc2ccccc2c1=O)NCCc1ccccc1Cl | 0.1 | i | / | /
Cc1c(NS(=O)(=O)c2cccc(C(=O)OCC(=O)N(C)C3CCCCC3)c2)c(=O)n(-c2ccccc2)n1C | 0.11 | i | / | /

Screens as filed in PubChem.
